According to PubChem BioAssay AID504810 (National Center for Advancing Translational Sciences (NCATS), 2011):
About 670 (0.2%) of roughly 330,000 compounds were called active. This excerpt belongs to a sample that is enriched for actives. Unmarked numbers belong to inactive results.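 Rule for the calls: active = activity change below a set negative limit, meaning inhibition stronger than a set level (cut at about -70% in these data); inconclusive = activity change between two set negative limits; inactive = the rest.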

biological target: Thyrotropin receptor (Homo sapiens) (UniProt P16473); experiment: Antagonists of the Thyroid Stimulating Hormone Receptor: HTS campaign; details: TSHR-expressing cells, TSH-stimulated cAMP HTRF, 2 h; at 11.5 µM; stronger effect = lower value
Sequence (P16473 whole entry, looked up): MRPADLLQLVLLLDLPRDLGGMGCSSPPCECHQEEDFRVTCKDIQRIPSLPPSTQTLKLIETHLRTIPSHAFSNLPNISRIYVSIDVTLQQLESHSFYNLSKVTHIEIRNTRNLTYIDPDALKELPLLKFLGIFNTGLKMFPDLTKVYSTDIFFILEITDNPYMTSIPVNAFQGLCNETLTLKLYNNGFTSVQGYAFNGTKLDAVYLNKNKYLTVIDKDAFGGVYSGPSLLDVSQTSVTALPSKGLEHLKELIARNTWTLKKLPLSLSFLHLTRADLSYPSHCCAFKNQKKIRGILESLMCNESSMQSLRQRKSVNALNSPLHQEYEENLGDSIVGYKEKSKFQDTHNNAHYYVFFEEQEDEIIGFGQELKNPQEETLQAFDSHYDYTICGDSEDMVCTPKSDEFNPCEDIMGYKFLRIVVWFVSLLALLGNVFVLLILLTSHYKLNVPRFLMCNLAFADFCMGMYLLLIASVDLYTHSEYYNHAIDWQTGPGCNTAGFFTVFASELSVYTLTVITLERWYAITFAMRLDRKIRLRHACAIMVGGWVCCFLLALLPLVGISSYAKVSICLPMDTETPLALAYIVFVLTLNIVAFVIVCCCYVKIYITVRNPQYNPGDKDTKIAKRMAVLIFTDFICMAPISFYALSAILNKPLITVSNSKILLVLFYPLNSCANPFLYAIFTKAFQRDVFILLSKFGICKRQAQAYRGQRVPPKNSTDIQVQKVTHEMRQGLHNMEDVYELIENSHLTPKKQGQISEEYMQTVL
Excerpt: The thyroid-stimulating hormone receptor (TSHR) is a member of the 7 trans-membrane-spanning receptor (7TMR) family of cell surface receptors. TSHR-mediated hyperthyroidism is important in thyroid pathology. The development of small molecule antagonists of TSHR may lead to therapeutic approaches for TSHR-mediated hyperthyroidism caused by constitutively activating mutations or stimulating auto-antibodies associated with Graves' disease. Graves' disease is the leading cause of hyperthyroidism and is caused by autoantibodies that stimulate TSHR (TsAbs) causing thyroid growth and unregulated overproduction of thyroid hormones and existing treatments have liabilities (agranulocytosis). In addition, TSHRs are known to be expressed in multiple extrathyroidal tissues including bone, brain, kidney, testis, fat and cells of the immune system but the role of the TSHR in these tissues is not clear. Therefore, TSHR antagonists/inverse agonists could be used as probes of extrathyroidal TSHR function. Finally, TSHR inverse agonists, which are a subclass of antagonists that inhibit agonist-independent (or basal or constitutive) TSHR signaling, could be used to inhibit TSH-independent signaling in patients with recurrent or metastatic thyroid cancer who are receiving thyroid hormone to suppress TSH. In collaboration between scientist from the NCGC and the NIDDK, a miniaturized HTRF high-throughput screen was developed. It's a cell based assay, where an anti cAMP antibody contains a fluorescent cryptate tag (excitation 337 nm; emission 620 nm) and the acceptor is cAMP-d2 (excitation 620 nm; emission 665 nm). When antibody and cAMP-d2 interact and are excited by a 337 nm light, a FRET occurs resulting in emission at 665 nm. The assay is competition between cAMP-d2 and cAMP (from the cell lysate). The homogeneous protocol allows for one step dispense after stimulation that is automation friendly. NIH Chemical Genomics Center [NCGC] NIH Molecular Libraries Probe Centers Network [MLPCN] MLPCN Grant: MH090855-01 Assay Submitter (PI): Marvin Gerhengorn
1. 3ul of 200 TSHR freshly harvested cells/well are dispensed into a 1536 TC-treated white solid bottom plate. 2. Through pintool addition, 23nl of compounds and control in 100% DMSO are added to the plate. 3. Then 1ul of EC80 TSH (4nM final) is added to the plate. 4. Assay is incubated at 37 deg C for 2 hours. 5. 2ul of cAMP antibody diluted 1:20 in lysis buffer is added. 6. Immediately following, 2ul of d2 diluted 1:20 in HBSS is added seperately. 7. The assay is incubated for 30 minutes at ambient room temperature. 8. The result is obtained by using a ViewLux read-out with HTRF settings.
% is set by controls: 0 for no effect and ±100 for the full control effect.

SMILES	activity change, negative = inhibition
COc1cccc(CNC(=O)c2nnn(CC(=O)Nc3cc(C)ccc3C)c2N)c1	4.35%
CC(Sc1nncs1)C(=O)NCc1ccc2c(c1)OCO2 (centres undefined)	18.9%
Cc1csc(NC(=O)CSc2nc(=O)n(CCCN(C)C)c3c2CCC3)n1	-6.64%
Cc1sc2ncn(CC(=O)NCCCC(=O)NCc3ccc(F)cc3)c(=O)c2c1C	-97.7% (active)
NS(=O)(=O)c1cc(C(=O)NCCOc2ccccc2)c(Cl)cc1Cl	8.26%
COc1cccc(N(CC(=O)NCc2ccccc2)C(=O)CCC(=O)Nc2nccs2)c1	-9.83%
CCN(CC)C(=O)CSc1nnc(-c2ccc(S(=O)(=O)NCc3ccccc3Cl)cc2)o1	-13.6%
CCOCCCNC(=O)C(NC(=O)c1ccc(=O)[nH]c1)c1ccc(Cl)cc1 (centres undefined)	-71.3% (active)
C/C(=N\NC(=O)c1cc(-c2ccc(O)cc2)nc2ccccc12)c1cccnc1	0.505%
CSc1nc(N(C)NC(=O)c2cccc(C)c2)c2ccccc2n1	-3.52%
CCO[C@@H]1OC(C(=O)NCc2nc3ccccc3[nH]2)=C[C@H](C2CCCCC2)[C@H]1CCCO	-6.97%
O=C(COC(=O)COc1cccc(F)c1)NCC1CCCCC1	8.58%
CCN(CC)C(=O)CSC1c2ccccc2C(=O)N1c1ccccc1 (centres undefined)	4.85%
Cc1c(NC(=O)Nc2ccccc2Cl)sc(=S)n1C	46.2%
CC1(c2ccc3ccccc3c2)NC(=O)N(CC(N)=O)C1=O (centres undefined)	-6.17%
COc1ccc(NC(=O)CSc2nnc(Cc3ccccc3)c(=O)n2N)cc1	7.33%
COc1cccc(NC(=O)C2CCCN(c3ncnc4c3nc3n4CCCCC3)C2)c1 (centres undefined)	-12.1%
C1CC1Cc1noc(CN2CCN(CC3CC3)CC2)n1	3.76%
CC/C(=N/Nc1ccccc1)c1cnnc(SC)n1	-5.85%
COc1ccc(CC(=O)N/N=C/c2cc([N+](=O)[O-])cc(Br)c2O)cc1	1.63%
Cn1cc(CCC(=O)NCc2ccc3c(c2)OCO3)c2ccccc21	5.66%
Cc1cc(NC(=O)CN2C(=O)NC(C)(CCc3ccccc3)C2=O)no1 (centres undefined)	10.4%
Cc1cc(C)n2nc(C(=O)OC(C)C(=O)c3cc(C)c(C)cc3C)nc2n1 (centres undefined)	23.5%

SMILES	activity change, negative = inhibition
O=C(NCc1ccccc1Cl)C1CCCO1 (centres undefined)	-3.41%
C=CCn1c(SCc2ccc(C(=O)NCCO)cc2)nc2ccccc2c1=O	-4.95%
CC(=O)c1nn(-c2cccc(Br)c2)cc1C(=O)c1cccc2ccccc12	7.96%
CSc1ccccc1N1CCN(CCCCCC(=O)NC2CCCc3ccccc32)CC1 (centres undefined)	-13.5%
CC(NC(=O)Cn1cc(C(F)(F)F)cc(Cl)c1=O)c1ccccc1 (centres undefined)	7.91%
CC(C)Cc1nn2c(=O)cc(O)nc2s1	2.07%
O=C(Nc1ccccc1Cl)/C(Cl)=C(\Cl)S(=O)c1ccccc1 (centres undefined)	-71.3% (active)
CS(=O)(=O)N(CC(=O)N/N=C/c1ccccn1)c1ccc(Oc2ccccc2)cc1	-9.31%
O=P(O)(CN1CCCCCC1)C1Cc2ccccc2C1	34.6%
Cn1c2cc(B(O)O)sc2c2cnn(Cc3ccccc3F)c(=O)c21	-27.6%
Cc1ccccc1CN1C[C@@H]2C[C@@H](c3cn(C)nc3-c3ccccc3)N3CCC[C@@]23C1=O	2.86%
CC(=O)Oc1ccccc1C(=O)Nc1ncc([N+](=O)[O-])s1	-80.5% (active)
Cc1cc(C)c2c(-c3ccc(F)cc3)c(C#N)c(=O)n(C)c2n1	-4.99%
O=C(Nc1ccc(-c2cscn2)cc1)C1CCCN(Cc2ccc(CO)o2)C1 (centres undefined)	14.3%
Oc1ccc(Cn2cc[nH]c2=S)cc1	7.71%
CCN(c1ccccc1)S(=O)(=O)c1cc(C(=O)NCc2ccccn2)ccc1C	0.209%
CC(Oc1ccccc1)C(=O)NN1Cc2ccccc2C1=N (centres undefined)	8.16%
CC(=O)Nc1ccc(NC(=O)CN2C(=O)COc3ccc(S(=O)(=O)N4CCCCC4)cc32)cc1	0.648%
CCOC(=O)C1(Cc2ccccc2C)CCCN(C(=O)c2ccc(COC)o2)C1 (centres undefined)	26.3%
O=c1cc(-c2ccccc2)[nH]c2nc(Cl)ccc12	-13.7%
CCN(/N=C/c1ccc(N(C)C)cc1)c1nc2ccccc2[nH]1	-6.71%
NC(=O)C1CCN(c2nc(-c3cccc(F)c3)cs2)CC1	-7.85%
CCOc1ccc(NC(=O)c2ccccc2NS(C)(=O)=O)cc1	5.45%

SMILES	activity change, negative = inhibition
CS(=O)(=O)N(CC(=O)Nc1ccc(Cl)c(Cl)c1)C1CCCCC1	15.8%
Cc1cc(=O)oc2c(C)c(OC(C)C(=O)NC3CCN(Cc4ccccc4)CC3)ccc12 (centres undefined)	-2.61%
CCc1nonc1NC(=O)c1oc2ccc(Cl)cc2c1C	3.96%
Cc1ccsc1C(=O)OCC(=O)Nc1cccc(F)c1	-3.82%
O=C(CO/N=C/c1ccc(OC(F)F)cc1)NCc1ccc(F)cc1	-73.2% (active)
COc1ccc(/C=C/C(=O)OCC(=O)NC2CCCCCC2)cc1OC	-8.81%
O=C(CCNC(=O)Cn1ccc2ccccc2c1=O)NCCC1=CCCCC1	9.22%
Cn1nccc1C(=O)NC1CCCc2c1cnn2-c1ccc(F)cc1F (centres undefined)	-37.7%
COc1cc(C2NC(=O)NC(c3ccccc3)=C2C(C)=O)c(Br)cc1OCC(N)=O (centres undefined)	-8.27%
O=C(NNC(=O)c1cc(-c2ccccc2Cl)nc2ccccc12)c1csc(N2CCOCC2)n1	0.138%
Oc1c(Cl)cc(Cl)c(Cl)c1Cc1c(O)c(Cl)cc(Cl)c1Cl	-103% (active)
C/C(CCC(=O)OC[C@H]1O[C@H](C#Cc2ccccc2)C=C[C@@H]1Oc1ccc(C)cc1)=N\OC[C@@H](O)[C@H]1O[C@@H]2OC(C)(C)O[C@@H]2[C@H]1O	-3.15%
NC1CCN(O)C1=O (centres undefined)	5.61%
O=C(CC(O)(C(F)(F)F)C(F)(F)F)Nc1ccc(Cl)c(Cl)c1	-74.6% (active)
Cc1occc1-c1nnc(SCC(=O)NC2CCCCC2)o1	-3.93%
O=c1ccc(-c2ccc(S(=O)(=O)Nc3ccccc3)o2)n[nH]1	14.7%
Cc1cc(C(=O)NC2CCCc3c2cnn3-c2cccc(C)c2C)c(C)o1 (centres undefined)	-79.3% (active)
Nc1ccc(Nc2cc(O)c3ncccc3c2)cc1	-16%
CCOC(=O)C1(CC2CCCCO2)CCN(Cc2nc(-c3cccs3)oc2C)CC1 (centres undefined)	-7.01%
Cc1ccc(S(=O)(=O)c2c[nH]c3ccc(Cl)cc3c2=O)cc1	-9.54%
O=[N+]([O-])c1cc(Br)c(O)c(/C=N/Nc2nc3ccccc3s2)c1	-87.3% (active)
CC(C)(O)C#Cc1ccc(C(=O)N2CCC(C(N)=O)(N3CCCCC3)CC2)cc1	2.47%
NC(=O)C1(N2CCCCC2)CCN(C(=O)c2ccc(C#Cc3ccccc3)o2)CC1	-75.1% (active)

SMILES	activity change, negative = inhibition
Cc1sc2ncn(CC(=O)NCCCC(=O)N(C)Cc3ccccc3)c(=O)c2c1C	3.25%
COc1ccc(CCNC2=CC(=O)CC(C)(C)C2)cc1	-4.33%
Cc1ccc(S(=O)(=O)n2cnc3ccccc32)c(C)c1	2.16%
N=C1C(c2nc3ccccc3s2)=C(O)CN1NC(=O)c1ccc([N+](=O)[O-])cc1	-1.44%
O=C1CCC(C(=O)N2CCCCO2)CN1Cc1cccc(C(F)(F)F)c1 (centres undefined)	15.4%
CCCCn1c(N)c(N(CCOC)C(=O)COc2c(C)cccc2C)c(=O)[nH]c1=O	-0.316%
COC(=O)c1ccc(S(=O)(=O)N2CCC(c3nc4ccccc4o3)CC2)cc1	-1%
Cc1cc2occ(CC(=O)NNC(=O)c3ccccc3F)c2cc1C	3.48%
CCOC(=O)[C@H]1[C@H]2COc3ccc(C)cc3[C@@H]2N2C(=O)CN(Cc3ccc(F)cc3)C(=O)[C@@]12C	-7.74%
Fc1ccc(-n2c(Cc3ccccc3)nnc2SCc2nc(-c3ccc(Cl)cc3)no2)cc1	7.8%
COc1ccc(N(CC(=O)NCc2ccc(F)cc2)C(=O)CCC(=O)Nc2nccs2)cc1	-77.8% (active)
O=C(O)CCn1cc(/C=C/C(=O)c2ccc(Cl)cc2)c(-c2cccc(Br)c2)n1	-11.6%
CC[C@]12c3[nH]c4ccc(Cl)cc4c3CCN1C(=O)[C@@H](CC(=O)NCCCOC)C[C@@H]2C(=O)N1CCN(C(=O)C2CC2)CC1	11.4%
CC(C)Cn1c(=O)c2ccccc2n2c(CCC(=O)NCc3ccccn3)nnc12	3.77%
CCOCCCNC(=O)C(NC(=O)c1ccc(=O)[nH]c1)c1ccc(C)cc1 (centres undefined)	-1.24%
CCn1ccnc1CNC(=O)CC1C(=O)NCCN1CCCc1ccccc1 (centres undefined)	8.41%
Cc1ccc(N(CCC(=O)O)S(=O)(=O)c2cccc(C(F)(F)F)c2)cc1	22.4%
CCN1C(=S)N[C@@H](c2cccc(C(F)(F)F)c2)C(C(=O)OC)=C1C	0.624%
COc1ccc(CCNCc2c(-c3ccccc3)n(C)c3ccccc23)cc1	5.27%
Cc1ccc(CN2CCNC(=O)C2CC(=O)NCc2csc(C(C)C)n2)cc1 (centres undefined)	12.6%
